# Source: PubChem BioAssay (National Center for Advancing Translational Sciences (NCATS))
# Compounds with a hit are over-represented: about 3.6% of the library has one in this group of screens.
# aSyn rescue = alpha-synuclein toxicity inhibition in yeast; Yeast expressing alpha-synuclein, growth rescue, BacTiter-Glo, 24 h; Potency, µM (doses to about 46.1 µM), inactives show at the top dose growth rescue (activation), most hits filed as activators; 370,000 compounds, 0.14% hits; AID 652106; also: % of control where 0% means no effect; nearly all actives have a fitted effect of over 65% in size
#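 Screening used galactose-induced yeast with toxic alpha-synuclein levels, exposed to compound for 24 hr at 30 deg C. Cell growth, read with BacTiter-Glo luminescence, gave the measured signal.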
# MmCpn inh = inhibitors of Methanococcus maripaludis chaperonin TRiC (MmCpn); purified Mm-Cpn ATPase, ADP Transcreener TR-FRET; Potency, µM (top dose mostly 76.9 µM), inactives show at the highest dose activity, negative = inhibition, usual class: inhibitors; 330,000 compounds, 0.031% hits; also: % is scaled to controls: 0 for no effect and ±100 for the full control effect; nearly all actives have a fitted effect of over 80% in size
#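 Quantitative HTS used 25 nM Mm-CPN and 10 uM ATP in magnesium/KCl Tris buffer, pH 7.4, with 1 mM DTT. Hydrolysis ran 30 min at 37°C; ADP was read by HTRF.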
# Abeta rescue = A-beta toxicity reversal in yeast; yeast expressing A-beta42, growth rescue, OD600, 48 h; response scale: 0% DMSO, 100% iron-clioquinol control; Potency, µM (series often up to 46.1 µM), hits mostly activators; 410,000 compounds, 0.063% hits; AID 1347071; also: nearly all actives have a fitted effect of over 55% in size
#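 Yeast growth medium received pinned compounds, then yeast cells expressing toxic A-beta were added; plates incubated at 30 C for 48 hr. Growth read as absorbance at 600 nm, normalized to DMSO and equimolar FeCl3 plus clioquinol controls.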
# ClpP mod = qHTS Assay for Activators of ClpP; purified B. subtilis ClpP, FRET peptide cleavage, 20 min; Potency, µM (doses to about 57.5 µM), for inactives: at the highest dose activity change, negative = active; 340,000 compounds, 1.9% hits; AID 651965, 2013; active = well fitted falling curve with a large enough effect; inconclusive = small, poorly fitted or top-dose-only effect; inactive = no such curve, though single readings can be large or run the other way; also: the source files actives as falling curves though it sought activators and does not explain the sign; nearly all actives have a fitted effect of over 65% in size
# Target sequence (P80244 whole entry, looked up): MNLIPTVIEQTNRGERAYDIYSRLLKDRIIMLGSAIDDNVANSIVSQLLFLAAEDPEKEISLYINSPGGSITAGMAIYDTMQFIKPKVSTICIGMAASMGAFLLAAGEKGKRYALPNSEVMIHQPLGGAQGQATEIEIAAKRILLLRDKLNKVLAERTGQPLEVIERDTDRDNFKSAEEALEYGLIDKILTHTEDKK
#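 Buffer: 100 mM Tris/HCl pH8, 100 mM KCl, 0.05% low protease BSA, 2.5% glycerol, 0.01% Tween-20. ClpP 10 microg/mL final; 20 min RT; delta FRET normalized to ADEP and DMSO controls.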
# FUS suppressor = FUS proteinopathy suppression in yeast. Potency, µM (highest dose often 76.6 µM), actives largely listed as activators. S. cerevisiae FUS-expressing, growth rescue, OD600, 24 h. AID 1347120. 390,000 compounds, 0.24% hits;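 also: plate controls were DMSO vehicle for no effect and reference control for full effect; nearly all actives have a fitted effect of over 55% in size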
#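 Absorbance at 600 nm, taken 24hr after compound addition, measured rescue of FUS-yeast growth at 30C. Induction used 2% galactose with seeding at OD 0.005. Controls: CP55940 from 92uM final, DMSO only.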
# TDP43 rescue = inhibitors of TDP-43 toxicity in yeast. TDP-43 expressing yeast growth rescue, BacTiter-Glo, 24 h. Potency, µM (top dose mostly 46.1 µM), inactives show at the highest dose growth rescue (activation), most hits filed as activators. 410,000 compounds, 1.8% hits; also: % of control where 0% means no effect; nearly all actives have a fitted effect of over 50% in size
#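 Galactose-induced TDP-43 yeast, OD600=0.02, compound pinned; 24 hr, 30 deg C; BacTiter-Glo luminescence for growth. Inhibitors of TDP-43 toxicity read as activators.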
# Numbers without * were called inactive; i = inactive; ? = inconclusive; . = no result given; [ ] = dose if it differs, or a comment. Unless noted, calls follow the shape of the dose curve; as a rule, active = well fitted curve in the direction sought with a large enough effect; inconclusive = small, poorly fitted or top-dose-only effect, or another doubt; inactive = no such curve, though single readings can be large; an effect the other way counts as inactive or inconclusive. Potency is read from the fitted curve at half-maximal effect.
SMILES,aSyn rescue,MmCpn inh,Abeta rescue,ClpP mod,FUS suppressor,TDP43 rescue
Cc1ccc(S(=O)(=O)NC(CC(=O)NC2CCCC2)c2ccco2)cc1 (centres undefined),1%,0%,i,28µM*,i,24%
CCOC(=O)C1(Cc2cccc(Cl)c2)CCCN(C(=O)c2cc(C)on2)C1 (centres undefined),-1%,-6%,i,-3%,.,25%
O=S(=O)(c1cc(Cl)ccc1Cl)N1CCCCC1,10%,0%,i,2%,i,16µM*
CCOC(=O)N1CCN(C(=O)CCS(=O)(=O)c2ccc3c(c2)CCN3C(=O)CC)CC1,-5%,-1%,i,2%,i,-15%
CC(C)OC(=O)c1ccc(COC(=O)c2cccc(-c3nnc(-c4ccccc4)o3)c2)cc1,9%,-1%,i,?,i,-8%
COc1cc(-c2noc(-c3ccc(NC4CCCC4)c([N+](=O)[O-])c3)n2)cc(OC)c1OC,.,.,i,-1%,i,13%
Cc1cc(N2CCN(c3ccccc3F)CC2)n2cnnc2n1,.,.,i,-2%,i,?
O=C(Cc1cccs1)N/N=C\c1ccccc1,.,.,.,.,i,.
O=C(Cc1ccc(F)cc1)NO,2%,.,.,-2%,.,.
CC(=O)Oc1ccc(NC(=O)C2CCCCC2)c(C(=O)O)c1,-1%,0%,i,28µM*,i,24%
Cc1cc(Br)cc2c1N(Cc1ccccc1OC(C)C)C(=O)C2=O,.,.,i,-3%,i,?
CCc1ccc(OCC(=O)O/N=C(\N)c2ccncc2)cc1,2%,0%,i,0%,i,14%
CCCCc1cc(=O)oc2c(C)c(OCC(=O)N3CCCC3)ccc12,6%,1%,i,13µM*,.,11%
O=C(C[n+]1ccnc2ccccc21)c1ccc(Br)cc1,.,.,.,1%,.,.
O=C(NC1CCCCN(Cc2ccc(Cl)cc2)C1=O)c1ccc(F)c(F)c1 (centres undefined),.,.,.,.,i,.
OCCCc1nc2n(n1)C(c1ccccc1Cl)C=C(c1cccs1)N2 (centres undefined),1%,-6%,i,22µM*,?,1%
CCc1ccc(NC(=O)C2CCN(S(=O)(=O)c3c(C)noc3/C=C/c3cccs3)CC2)cc1,.,.,i,-10%,i,9%
CC(C)c1ccc(-c2cc(C(=O)N3N=C(C(F)F)CC3(O)C(F)F)c3ccccc3n2)cc1 (centres undefined),-10%,-1%,i,28µM*,i,-85%
COc1ccc(NC(=O)c2c(NC(=O)CNCc3ccco3)sc3c2CCC3)c(OC)c1,-2%,0%,i,?,i,-3%
COc1ccc(Cl)cc1NC(=O)NCC1CCN(C(=O)OC(C)(C)C)CC1,-11%,-2%,i,-7%,32µM*,-12%
CCOc1ccc2cc(/C=C/C(=O)c3ccco3)c(Cl)nc2c1,-1%,-1%,i,-10%,i,7.9µM*
Cc1cc(Br)cn2c(Cc3ccccc3)c(-c3ccco3)nc12,1%,.,i,-6%,i,11µM*
CCOc1ccc(-n2nc(CO)c(C(=O)NCc3cccs3)n2)cc1,.,.,i,7.9µM*,i,19%
Cc1ccc(C)c(Cn2c(=O)n(Cc3ccccc3)c(=O)c3sc4ccccc4c32)c1,.,.,i,-6%,i,12%
CCOC(CCNC(=O)c1cn(C)c(=O)c2c1c1ccccc1n2C)OCC,0%,-1%,i,4%,i,13%
SMILES,aSyn rescue,MmCpn inh,Abeta rescue,ClpP mod,FUS suppressor,TDP43 rescue
CC(C)(C)NC(=O)CN(C(=O)c1ccc(CN2CCOCC2)o1)c1ccc2c(c1)OCCO2,-3%,-1%,i,13µM*,.,-24%
CC(C)(C)S(=O)N1Cc2cc(C(=O)NCC(F)(F)F)nc(-c3cccc(-c4cccc(F)c4)c3)c2[C@@H]1CCO (some centres undefined),-2%,.,i,0%,22µM*,16%
CC1=C(C(=O)NCc2cccc(Br)c2)C2(CCCCC2)OC1=O,.,.,i,1%,i,18µM*
CCc1nc(NCc2ccccc2)c(C#N)c2c1CCCC2,7%,0%,i,3%,i,12%
CCOC(=O)c1ccc(NC(=O)c2ccc3c(c2)c(C)c(C)n3Cc2ccc(F)cc2)cc1,.,.,i,18µM*,i,-13%
S=c1[nH]nc(COc2ccc(Cl)cc2)n1Cc1ccco1,5%,1%,13µM*,.,i,?
COC(=O)[C@@]12CCCCC=C1N(CCc1ccc(Cl)cc1)C(=O)[C@H]2CC(=O)NCc1cccc(C(F)(F)F)c1,.,.,.,.,i,.
CC(C)(C)S(=O)N1Cc2cc(C(=O)NCc3ccc(Oc4ccccc4)cc3)nc(-c3cccc(-c4cc5ccccc5o4)c3)c2[C@H]1CCO (some centres undefined),-27%,.,i,19%,?,28%
Cc1cccc(N2CCN(C(=O)CCCn3ncn4c(cc5occc54)c3=O)CC2)c1C,.,.,i,-1%,i,16µM*
COc1ccc2c(c1)c1c(c(=O)n(CCc3ccccc3)c(=O)n1Cc1cccc(Cl)c1)n2C,.,.,i,4%,i,22%
O=C(NCC1CCCO1)C(c1cccs1)N(Cc1cccs1)C(=O)c1ccc(-c2ccccc2)[nH]1 (centres undefined),-4%,2%,i,-26%,35µM*,9%
c1ccc(C2Nc3ccccc3-c3nc4ccccc4n32)cc1 (centres undefined),-22%,-6%,i,61%,i,?
Cc1cc(C)c(OCC(=O)Nc2ccc(NC(=O)c3ccco3)cc2)c([N+](=O)[O-])c1,0%,0%,i,32µM*,i,-1%
O=C(c1ccc(F)cc1F)N1CCN(S(=O)(=O)c2ccc3c(c2)OCCO3)CC1,8%,1%,i,1%,.,13µM*
COc1cccc(/C=C/C(=O)Nc2ccccc2N2CCOCC2)c1,-19%,1%,i,-2%,i,22µM*
CCOC(=O)c1cc(-c2ccccc2)n(CCCC(=O)Nc2cccc(C)c2C)c1C,.,.,i,-1%,i,1%
O=S(=O)(NCCSc1nnnn1-c1ccccc1)c1ccc(F)cc1,.,.,i,-1%,i,-4%
Cc1ccc(CCNS(=O)(=O)c2c(C)nc3sc(C)c(C)n3c2=O)cc1,.,.,i,6.3µM*,i,15%
CSc1ccccc1NC(=S)NCc1ccc(Cl)cc1,-1%,4%,16µM*,0%,i,?
